Reference: PubChem BioAssay AID1159580 (chemical genetic matrix, 2015)
Several values for one entry are separate records, joined by “and”; a condition that tells them apart may be missing. Equal entries are not always repeated. About 2,000 (36%) of roughly 5,500 compounds were called active. Not shown: some 18% with an inconclusive outcome. No stated cut-off is given here; in the data, active means normalized growth mostly below about 0.91 (no sharp cut-off); inconclusive means no clear call, values can overlap the other calls; inactive means mostly above about 0.92. This is one part of the list.

Assay: chemical genetic growth profiling, strain panel (AID 1159580);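 further: tested at 20 µM; growth read once vehicle control cultures reached saturation at 30 °C; 1 = growth at the plate median or of vehicle wells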
Conditions: growth OD

Measured: normalized growth

CC(C)NCC(O)COc1cccc2[nH]ccc12 (stereo not given)
inactive: S. cerevisiae deletion strains, locus YJR075W, strain HOC1, stronger effect = lower value 1.01 | S. cerevisiae deletion strains, locus YKL009W, strain mrt4, stronger effect = lower value 0.966 | S. cerevisiae deletion strains, locus YKL068W, stronger effect = lower value 0.984 | S. cerevisiae deletion strains, locus YKL085W, strain MDH1 (second series), stronger effect = lower value 0.968 | S. cerevisiae deletion strains, locus YKL085W, strain MDH1, stronger effect = lower value 0.968 | S. cerevisiae deletion strains, locus YKL160W, strain elf1, stronger effect = lower value 1 | S. cerevisiae deletion strains, locus YKL190W, strain CNB1, stronger effect = lower value 0.993 | S. cerevisiae deletion strains, locus YKR001C, strain vps1, stronger effect = lower value 0.988 | S. cerevisiae deletion strains, locus YKR026C, strain gcn3, stronger effect = lower value 0.966 | S. cerevisiae deletion strains, locus YKR091W, strain srl3, stronger effect = lower value 0.992 | S. cerevisiae deletion strains, locus YLL026W, stronger effect = lower value 0.983 | S. cerevisiae deletion strains, locus YLL041C, strain sdh2, stronger effect = lower value 0.983 | S. cerevisiae deletion strains, locus YLR027C, strain aat2, stronger effect = lower value 0.985 | S. cerevisiae deletion strains, locus YLR039C, strain RIC1, stronger effect = lower value 0.962 | S. cerevisiae deletion strains, locus YLR058C, strain SHM2, stronger effect = lower value 0.996 | S. cerevisiae deletion strains, locus YLR102C, strain apc9, stronger effect = lower value 0.988 | S. cerevisiae deletion strains, locus YLR113W, strain HOG1, stronger effect = lower value 0.987 | S. cerevisiae deletion strains, locus YLR221C, strain rsa3, stronger effect = lower value 0.994 | S. cerevisiae deletion strains, locus YLR258W, strain gsy2, stronger effect = lower value 0.981 | S. cerevisiae deletion strains, locus YLR262C, strain YPT6 (second series), stronger effect = lower value 0.994 | S. cerevisiae deletion strains, locus YLR262C, strain YPT6, stronger effect = lower value 0.966 | S. cerevisiae deletion strains, locus YLR268W, strain sec22, stronger effect = lower value 0.953 | S. cerevisiae deletion strains, locus YLR320W, strain mms22, stronger effect = lower value 0.977 | S. cerevisiae deletion strains, locus YLR330W, strain CHS5, stronger effect = lower value 0.978 | S. cerevisiae deletion strains, locus YLR342W, strain FKS1 (second series), stronger effect = lower value 0.994 | S. cerevisiae deletion strains, locus YLR342W, strain FKS1, stronger effect = lower value 0.996 | S. cerevisiae deletion strains, locus YLR357W, strain rsc2, stronger effect = lower value 0.952 | S. cerevisiae deletion strains, locus YLR370C, strain arc18, stronger effect = lower value 0.974 | S. cerevisiae deletion strains, locus YLR371W, strain rom2, stronger effect = lower value 0.97 | S. cerevisiae deletion strains, locus YLR384C, strain iki3, stronger effect = lower value 0.992 | S. cerevisiae deletion strains, locus YLR418C, strain cdc73, stronger effect = lower value 1 | S. cerevisiae deletion strains, locus YML016C, strain PPZ1, stronger effect = lower value 0.995 | S. cerevisiae deletion strains, locus YML032C, strain rad52, stronger effect = lower value 0.984 | S. cerevisiae deletion strains, locus YML120C, strain ndi1, stronger effect = lower value 0.976 | S. cerevisiae deletion strains, locus YML124C, strain tub3, stronger effect = lower value 0.989 | S. cerevisiae deletion strains, locus YMR058W, strain fet3, stronger effect = lower value 0.977 | S. cerevisiae deletion strains, locus YMR078C, strain ctf18, stronger effect = lower value 0.981 | S. cerevisiae deletion strains, locus YMR125W, strain sto1, stronger effect = lower value 0.953 | S. cerevisiae deletion strains, locus YMR129W, stronger effect = lower value 0.974 | S. cerevisiae deletion strains, locus YMR205C, strain PFK2, stronger effect = lower value 0.968 | S. cerevisiae deletion strains, locus YMR223W, strain ubp8, stronger effect = lower value 1.03 | S. cerevisiae deletion strains, locus YMR231W, strain pep5, stronger effect = lower value 0.984 | S. cerevisiae deletion strains, locus YMR263W, strain SAP30, stronger effect = lower value 0.985 and 1 and 0.998 | S. cerevisiae deletion strains, locus YMR307W, strain GAS1, stronger effect = lower value 1 and 0.998 | S. cerevisiae deletion strains, locus YNL067W, strain RPL9B, stronger effect = lower value 0.992 | S. cerevisiae deletion strains, locus YNL071W, strain lat1, stronger effect = lower value 0.982 | S. cerevisiae deletion strains, locus YNL128W, strain TEP1, stronger effect = lower value 0.986 | S. cerevisiae deletion strains, locus YNL153C, strain GIM3, stronger effect = lower value 1.01 | S. cerevisiae deletion strains, locus YNL175C, strain NOP13, stronger effect = lower value 0.995 and 1.02 | S. cerevisiae deletion strains, locus YNL183C, strain NPR1, stronger effect = lower value 0.955 | S. cerevisiae deletion strains, locus YNL197C, strain WHI3, stronger effect = lower value 0.986 and 1.02 | S. cerevisiae deletion strains, locus YNL209W, strain ssb2, stronger effect = lower value 0.99 | S. cerevisiae deletion strains, locus YNL224C, strain SQS1, stronger effect = lower value 0.992 and 0.996 | S. cerevisiae deletion strains, locus YNL233W, strain BNI4, stronger effect = lower value 0.995 | S. cerevisiae deletion strains, locus YNL248C, strain rpa49, stronger effect = lower value 1 | S. cerevisiae deletion strains, locus YNL250W, strain rad50, stronger effect = lower value 0.986 | S. cerevisiae deletion strains, locus YNL271C, strain bni1, stronger effect = lower value 0.993 | S. cerevisiae deletion strains, locus YNL298W, strain CLA4, stronger effect = lower value 0.977 | S. cerevisiae deletion strains, locus YNL307C, strain MCK1, stronger effect = lower value 0.982 | S. cerevisiae deletion strains, locus YNL322C, strain KRE1 (second series), stronger effect = lower value 0.994 | S. cerevisiae deletion strains, locus YNL322C, strain KRE1, stronger effect = lower value 0.995 and 0.991 and 1.02 | S. cerevisiae deletion strains, locus YNR049C, strain mso1, stronger effect = lower value 0.975 | S. cerevisiae deletion strains, locus YNR052C, strain pop2, stronger effect = lower value 0.967 | S. cerevisiae deletion strains, locus YOL006C, strain TOP1, stronger effect = lower value 1.04 | S. cerevisiae deletion strains, locus YOL012C, strain htz1 0.915 | S. cerevisiae deletion strains, locus YOL147C, strain pex11, stronger effect = lower value 0.992 | S. cerevisiae deletion strains, locus YOR001W, strain rrp6, stronger effect = lower value 0.994 | S. cerevisiae deletion strains, locus YOR061W, strain CKA2, stronger effect = lower value 0.996 | S. cerevisiae deletion strains, locus YOR069W, strain VPS5, stronger effect = lower value 0.991 | S. cerevisiae deletion strains, locus YOR070C, strain gyp1, stronger effect = lower value 0.981 | S. cerevisiae deletion strains, locus YOR080W, strain dia2, stronger effect = lower value 0.983 | S. cerevisiae deletion strains, locus YOR083W, strain WHI5 (second series), stronger effect = lower value 1.02 and 0.995 | S. cerevisiae deletion strains, locus YOR083W, strain WHI5, stronger effect = lower value 1.01 | S. cerevisiae deletion strains, locus YOR106W, strain vam3, stronger effect = lower value 1 | S. cerevisiae deletion strains, locus YOR136W, strain idh2, stronger effect = lower value 0.995 | S. cerevisiae deletion strains, locus YOR144C, strain elg1, stronger effect = lower value 0.992 | S. cerevisiae deletion strains, locus YOR184W, strain ser1, stronger effect = lower value 0.988 | S. cerevisiae deletion strains, locus YOR231W, strain MKK1, stronger effect = lower value 1 | S. cerevisiae deletion strains, locus YOR265W, strain rbl2, stronger effect = lower value 0.982 | S. cerevisiae deletion strains, locus YOR270C, strain vph1, stronger effect = lower value 0.973 | S. cerevisiae deletion strains, locus YOR290C, strain snf2, stronger effect = lower value 0.963 | S. cerevisiae deletion strains, locus YOR316C, strain cot1, stronger effect = lower value 0.98 | S. cerevisiae deletion strains, locus YPL051W, strain arl3, stronger effect = lower value 0.996 | S. cerevisiae deletion strains, locus YPL055C, strain LGE1, stronger effect = lower value 1.01 and 0.998 | S. cerevisiae deletion strains, locus YPL078C, strain atp4, stronger effect = lower value 0.989 | S. cerevisiae deletion strains, locus YPL106C, strain sse1, stronger effect = lower value 0.979 | S. cerevisiae deletion strains, locus YPL240C, strain hsp82, stronger effect = lower value 0.98 | S. cerevisiae deletion strains, locus YPL241C, strain CIN2, stronger effect = lower value 0.991 and 0.996 | S. cerevisiae deletion strains, locus YPL256C, strain CLN2, stronger effect = lower value 0.99 | S. cerevisiae deletion strains, locus YPR119W, strain clb2, stronger effect = lower value 0.981 | S. cerevisiae deletion strains, locus YPR141C, strain kar3, stronger effect = lower value 0.993 | S. cerevisiae deletion strains, locus YPR163C, strain tif3, stronger effect = lower value 0.984 | S. cerevisiae deletion strains, locus YPR167C, strain met16, stronger effect = lower value 0.977 | S. cerevisiae deletion strains, strain wtn01, stronger effect = lower value 0.985 | S. cerevisiae strains, strain wild type, stronger effect = lower value 1
